Screening results (PubChem)
A selection: hits, their analogues and other compounds. The true share with any hit is near 2%.
EP2 mod: modulators of human EP2 prostaglandin E2 receptor | EP2-expressing cells, cAMP HTRF FRET, PGE2 co-stimulation | induction, % at 25 µM | 260,000 compounds, 0.83% hits;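 active = compounds whose cAMP rise, as percent of the full-agonist control response, exceeds 60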;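 also: rat C6 glioma line stably carrying human EP2 under a CMV promoter; the protocol text gives 20 µM as final concentration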
EP2 antag: inhibitors of human EP2 prostaglandin E2 receptor | 260,000 compounds, 0.52% hits | C6 glioma cells expressing human EP2, cAMP TR-FRET; cells stimulated with saturating PGE2 | P43116 | inhibition, % at 25 µM;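 active = percent inhibition above 40 after rounding to a whole number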;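 also: rat C6 glioma host cells with rolipram phosphodiesterase inhibitor present; the protocol text gives 20 µM as final concentration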
CHT inh: inhibits the human high affinity choline transporter. B-score at 10 µM. 310,000 compounds, 0.86% hits. Q9GZV3. AID 488975. CHT-expressing cells, membrane potential dye, choline response; active compounds read low;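 active = B-score over 3 SD under the library average, and starting fluorescence ratio not unusually high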;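 also: choline stimulus applied at its EC90 after an EC20 pre-addition; B-score computed on integrated fluorescence ratio after choline addition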
Target sequence (Q9GZV3 whole entry, looked up): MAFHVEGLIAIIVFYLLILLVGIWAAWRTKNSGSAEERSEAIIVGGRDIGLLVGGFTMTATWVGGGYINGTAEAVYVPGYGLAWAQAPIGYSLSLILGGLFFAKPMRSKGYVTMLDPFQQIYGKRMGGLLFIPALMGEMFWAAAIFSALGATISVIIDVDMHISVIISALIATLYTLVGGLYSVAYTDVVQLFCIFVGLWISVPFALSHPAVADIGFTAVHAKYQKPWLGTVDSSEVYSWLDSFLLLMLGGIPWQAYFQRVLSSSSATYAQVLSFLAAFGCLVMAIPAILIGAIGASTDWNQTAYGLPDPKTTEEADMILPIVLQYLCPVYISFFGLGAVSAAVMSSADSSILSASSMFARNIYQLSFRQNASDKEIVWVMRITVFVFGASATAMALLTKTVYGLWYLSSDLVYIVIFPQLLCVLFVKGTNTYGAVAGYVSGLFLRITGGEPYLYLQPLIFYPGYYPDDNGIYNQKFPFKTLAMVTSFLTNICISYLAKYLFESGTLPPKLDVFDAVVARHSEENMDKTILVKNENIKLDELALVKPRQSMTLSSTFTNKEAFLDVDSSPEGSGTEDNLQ
CHT allo act: human CHT allosteric activation; Q9GZV3; CHT-expressing cells, membrane potential dye, choline EC20; active compounds read high; LV-AA mutant CHT in HEK293 cells; B-score at 10 µM; 310,000 compounds, 0.49% hits; AID 488977;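 active = initial fluorescence not abnormally high and integrated response B-score, plate-corrected, over 3 SD above library mean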
EP2 confirm: EP2 receptor cAMP induction, counter-screens negative; shares compounds with EP2 mod; C6 glioma EP2 cells, cAMP HTRF induction; plus low (about EC15) PGE2 agonist; calls only at 20 µM (by protocol); 1,300 compounds, 47% hits;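 active = cAMP induction above 50% in the main assay while under 30% in all four parallel counter assays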;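 also: rat C6 glioma cells stably expressing human EP2 receptor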
Numbers stand for hits; n = inactive; x = no result shown; + = active, no number; ! = a repeat was not active.

SMILES	EP2 mod	EP2 antag	CHT inh	CHT allo act	EP2 confirm
COc1cccc(C2(O)CCN(CCNC(=O)Cc3ccc(F)cc3)CC2)c1	n	n	x	x	x
COCCn1c(SCC(=O)NCCc2ccccc2)nnc1-c1ccco1	66.6	n	n	n	n
Cc1sc2nc(C3CC3)n3c(=O)n(CC(=O)N4CCCCC4C)nc3c2c1C (stereo unspecified)	n	x	x	x	x
Cc1cccc(CSc2ncnc3ccccc23)c1	71.3	n	n	n	n
Cc1cc(SCC(=O)N/N=C/c2ccc(O)c(O)c2O)c(C)cc1Br	n	n	n	n	x
CCOC(=O)c1c(NC(=O)c2ccco2)sc2c1CCCCC2	79	n	n	n	+
c1ccc(CCc2ccccc2-c2nc(-c3ccccn3)no2)cc1	101.2	n	n	n	+
CCOC(=O)c1c(CC(C)C)csc1/N=C/C1C(=O)CCCC1=O	68.3	n	n	n	n
O=c1cc(N2CCCCC2)c(-c2ccccc2)nn1Cc1ccccc1	81.6	n	n	n	+
COc1ccc(OC)c(C(c2nnnn2C(C)(C)C)N2CCN(c3ccccc3OC)CC2)c1 (stereo unspecified)	n	n	x	x	x
CCC(=O)Oc1ccc(C(CC)C(CC)c2ccc(OC(=O)CC)cc2)cc1 (stereo unspecified)	69.3	n	n	n	+
COCCOC(=O)c1[nH]c2c(c1C)C(=O)C(C(=O)OC)C(C)C2 (stereo unspecified)	n	n	n	n	x
Cc1cc2cc(CN(Cc3ccco3)Cc3nnnn3C3CCCCC3)c(=O)[nH]c2cc1C	n	n	x	x	x
Cc1cc(NC(=O)CSc2nc(-c3ccco3)cc(C(F)(F)F)n2)n(-c2ccccc2)n1	n	n	n	n	x
COc1ccc(S(=O)(=O)N(Cc2ccccc2)Cc2nc(-c3ccccc3)no2)cc1	n	n	n	n	+
CN(CC(=O)Nc1ccccc1Oc1ccccc1)Cc1ccccc1F	66.8	n	n	n	+
CC(C)NC(=O)CSc1nc2c(c(C(F)(F)F)n1)CCc1ccccc1-2	n	n	x	x	x
Cc1cc(-c2cncnc2C2CCCN(C(=O)Cn3nc(C)cc3C)C2)on1 (stereo unspecified)	n	x	x	x	x
Cc1cc2ccccc2nc1SCC(=O)NC1CCCC1	77.4	n	n	n	n
COC(=O)c1ccc(-n2nc(C(F)(F)F)c3c2-c2ccoc2CC3)cc1	72.1	n	n	n	n
COC(=O)c1cc2sccc2n1Cc1nc(-c2ccc(Cl)cc2)oc1C	n	n	n	n	x
Cc1ccc(CN(CCCN2CCOCC2)Cc2nc3ccccc3[nH]2)o1	n	n	x	x	x
Cc1nc(SCCC(=O)O)c2ccccc2n1	82.5	n	n	n	n
O=C(Cc1ccc(Cl)cc1)Nc1ccccc1Sc1ccccc1	75.2	n	n	n	+
C=CCn1c(SCC(N)=O)nc(C)cc1=O	68.2	n	n	n	n
SMILES	EP2 mod	EP2 antag	CHT inh	CHT allo act	EP2 confirm
Cc1ccccc1OCc1nc2ccccc2c(=O)n1/N=C/c1ccco1	66.8	n	n	n	n
COc1ccc(C)cc1-n1c(=O)c2ccccc2c2ccccc2c1=O	74.4	n	x	x	n
c1ccc(-c2cc3c(NCCN4CCOCC4)ncnc3s2)cc1	n	n	x	x	x
c1ccc(-c2cn(-c3ccccc3)c3[n+]2CCCS3)cc1	n	n	n	n	x
CC(C)N(C(=O)CSc1nc(Cc2ccccc2)nc2ccccc12)C(C)C	x	x	n	n	x
CCCn1c(SCC(=O)Nc2ccc3c(c2)OCO3)nnc1-c1ccccn1	n	n	x	x	x
CC1CCCC(C)N1C(=O)Cn1c2ccccc2n2c(SCC(=O)N3CCCCC3)nnc12 (stereo unspecified)	n	n	x	x	x
COc1ccccc1CNc1cc(C)ccc1C	66.1	n	n	n	n
N#CCCSc1ncnc2c1oc1ccccc12	66.3	n	n	n	n
COC(=O)c1ccc(-c2ccco2)n1Cc1cccc(C)c1	77.5	n	n	n	+
Cc1ccc(CSc2ncnc3ccccc23)cc1	n	n	n	n	x
COC1CS(=O)(=O)CC1NCC(=O)O (stereo unspecified)	n	n	x	x	x
Cn1c(=O)c2c(nc(SCC(=O)N3CCc4ccccc4C3)n2C)n(C)c1=O	82.2	n	n	n	n
COc1ccccc1Nc1cc(C)nc2c(C)ccc([N+](=O)[O-])c12	80.3	n	n	n	+
COc1ccc(-c2ccc(=O)n(CC3CCN(C(=O)c4ccccc4OC)CC3)n2)cc1	n	x	x	x	x
C[C@@H]1CC[C@H]2C(C)(C)C3CC12CC[C@@]3(C)O (stereo partly specified)	65.4	n	x	x	+
N#CCSc1nc2ccccc2c(=O)n1CCC(=O)NC1CCCCC1	n	n	n	n	x
CC1CCC(C(C)C)C(OC(=O)COC(=O)c2ccc(=O)[nH]c2)C1 (stereo unspecified)	66.5	n	n	n	n
O=C(O)COc1c(Cl)cc(C2C3=C(CCCC3=O)NC3=C2C(=O)CCC3)cc1Cl	n	n	x	x	x
Cn1c(=O)c(NCCc2ccccc2)c2c3c(cccc31)C(=O)c1ccccc1-2	77.2	n	n	n	+
C=CCSc1nc2ccccc2c(=O)n1Cc1ccco1	70	n	x	x	n
Cc1cccc(OCC(=O)Nc2ccc(N3CCN(C)CC3)cc2)c1	n	n	x	x	x
CC1CN(c2cc(-c3ccccc3)c3ccccc3n2)CC(C)O1 (stereo unspecified)	n	n	n	n	x
Cc1nccc2[nH]c(=O)c(C(=O)NC3CCCCC3C)cc12 (stereo unspecified)	73.7	n	n	n	n
CC(C)C1=NN(C(=O)c2ccccc2)C(O)(C(F)(F)F)C1 (stereo unspecified)	n	n	x	x	x
SMILES	EP2 mod	EP2 antag	CHT inh	CHT allo act	EP2 confirm
COc1ccccc1C1(O)CCCN(CC(O)c2ccccc2)C1 (stereo unspecified)	n	n	x	x	x
COc1ccccc1CN(C)CC(=O)Nc1ccccc1-c1ccccc1	70.7	n	n	n	+
O=S(=O)(c1ccc(S(=O)(=O)N(Cc2ccccc2Cl)C2CC2)cc1)N1CCCCC1	n	n	x	x	x
Cc1cccc(Cn2c(=O)n(Cc3ccco3)c(=O)c3ccccc32)c1	76.1	n	n	n	n
O=S1(=O)N=C(N(CCO)/N=C/C=C/c2ccccc2)c2ccccc21	72.2	n	n	n	+
COc1ccc(-c2c(C)nn3c(N4CCOCC4)cc(C)nc23)cc1	n	x	x	x	x
CCOc1ccccc1C(=O)Nc1ccsc1C(=O)OC	81.3	n	n	n	+
c1ccc(-c2noc(CN3CCN(C(c4ccccc4)c4ccccc4)CC3)n2)cc1	n	n	n	n	n
O=C(c1ccc2c(c1)OCO2)N(Cc1cccs1)C1(C(=O)NC2CCCCC2)CCCCC1	71.3	n	n	n	n
COc1ccc(-c2nc(NC(C)=O)sc2-c2ccccc2)cc1	62.0	n	n	n	n
CC[n+]1c(/C=C/c2ccc3c(c2)c2ccccc2n3C)sc2ccc(OC)cc21	n	n	x	x	x
COCC(=O)Nc1sc2c(c1C(=O)OC)CCC(C)C2 (stereo unspecified)	70!	n	n	n	n
Cc1ccccc1-n1c(SCC(=O)N2CCCC2)nnc1-c1ccccn1	65.9	n	n	n	n
O=c1c(Cl)c(Nc2cccc(Cl)c2)cnn1-c1nc2ccccc2s1	n	n	n	n	x
